Measurements from PubChem BioAssay (NCATS).
Inconclusive results are not listed. Active and inactive are the calls of the source. Calls follow the shape of the dose curve; as a rule, active = well fitted inhibition curve with a large enough effect; inconclusive = small, poorly fitted or top-dose-only effect; inactive = flat fitted curve, though single readings scatter.

biological target: Luciferin 4-monooxygenase (Photinus pyralis) (UniProt P08659); experiment: Biochemical firefly luciferase enzyme assay for NPC (AID 624030);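 also: purified P. pyralis luciferase at 10 nM with luciferin and ATP substrate; nearly all actives have a fitted effect of over 70% in size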; settings: purified P. pyralis luciferase, luminescence, 5 min; series mostly up to 58.6 µM
Sequence (P08659 whole entry, looked up): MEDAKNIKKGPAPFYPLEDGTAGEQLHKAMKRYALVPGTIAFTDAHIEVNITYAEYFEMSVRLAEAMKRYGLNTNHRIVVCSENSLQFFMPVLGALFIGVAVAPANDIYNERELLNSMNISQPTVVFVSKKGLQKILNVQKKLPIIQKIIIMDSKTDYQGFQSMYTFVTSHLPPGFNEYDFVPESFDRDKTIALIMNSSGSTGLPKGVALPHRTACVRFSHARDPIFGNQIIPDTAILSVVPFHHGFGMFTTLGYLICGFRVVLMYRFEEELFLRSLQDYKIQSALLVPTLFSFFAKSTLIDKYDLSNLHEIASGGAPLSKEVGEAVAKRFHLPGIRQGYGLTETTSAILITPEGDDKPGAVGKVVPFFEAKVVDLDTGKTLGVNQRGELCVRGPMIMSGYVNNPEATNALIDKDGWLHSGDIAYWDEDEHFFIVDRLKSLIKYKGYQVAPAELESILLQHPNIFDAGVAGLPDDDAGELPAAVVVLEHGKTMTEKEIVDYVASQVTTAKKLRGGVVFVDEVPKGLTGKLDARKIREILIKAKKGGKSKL
In short: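 Counter-screen for direct inhibition of the luciferase enzyme by approved-drug library compounds, run at 10 nM enzyme in 50 mM Tris acetate (final). Luminescence was read within 5 min of enzyme-buffer addition and normalized to PTC124 versus DMSO (0%).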

Potency, inactive:
COc1cc(/C=C/C(=O)O[C@H]2CC[C@]34C[C@]35CC[C@]3(C)[C@@H]([C@H](C)CCC=C(C)C)CC[C@@]3(C)C5CCC4C2(C)C)ccc1O (stereo partly specified)
CCC(=O)C(Cc1ccccc1)(Cc1ccccc1)CC(C)N(C)C (stereo unspecified)
CC(=O)O[C@]1(C(=O)CO)[C@@H](C)C[C@H]2[C@@H]3CCC4=CC(=O)C=C[C@]4(C)[C@@]3(F)[C@@H](O)C[C@]21C
Cc1cccc(C)c1N(CCCc1cccnc1)C(=O)[C@@H](C)N
CCC[C@@H]1CC(C(=O)NC(C2O[C@H](SC)C(OP(=O)(O)O)[C@H](O)[C@H]2O)[C@H](C)Cl)N(C)C1 (stereo partly specified)
CC1CC2C3CCC4=CC(=O)C=CC4(C)[C@@]3(F)C(O)CC2(C)[C@@]1(O)C(=O)CCl (stereo partly specified)
C#C[C@@]1(OC(C)=O)CC[C@H]2[C@@H]3CCC4=CC(=O)CC[C@@H]4[C@H]3CC[C@@]21C
CS(=O)(=O)NC(=O)CCC/C=C\C[C@H]1C(=O)C[C@@H](O)[C@@H]1/C=C/[C@@H](O)COc1ccccc1
O=C1O[C@H]2[C@@H](OC(O)[C@@H]2O)[C@H]1O (stereo partly specified)
CC[C@H](C)[C@H](NC(=O)[C@H](CO)NC(=O)[C@H](CC(N)=O)NC(=O)[C@H](CC(C)C)NC(=O)[C@H](Cc1ccc(O)cc1)NC(=O)[C@H](CCCCN)NC(=O)[C@H](CCCCN)NC(=O)[C@@H](NC(=O)[C@H](C)NC(=O)[C@H](CCSC)NC(=O)[C@H](CCC(N)=O)NC(=O)[C@H](CCCCN)NC(=O)[C@H](CCCNC(=N)N)NC(=O)[C@H](CC(C)C)NC(=O)[C@H](CCCNC(=N)N)NC(=O)[C@@H](NC(=O)[C@H](Cc1ccc(O)cc1)NC(=O)[C@H](CC(N)=O)NC(=O)[C@H](CC(=O)O)NC(=O)[C@@H](NC(=O)[C@H](Cc1ccccc1)NC(=O)[C@@H](NC(=O)[C@H](C)NC(=O)[C@H](CC(=O)O)NC(=O)[C@H](CO)NC(=O)[C@@H](N)Cc1c[nH]cn1)C(C)C)[C@@H](C)O)[C@@H](C)O)C(C)C)C(=O)N[C@@H](CC(C)C)C(=O)N[C@@H](CC(N)=O)C(=O)O
COc1cc2c(cc1OC)[C@@H](Cc1cc(OC)c(OC)c(OC)c1)[N@+](C)(CCCOC(=O)CC/C=C/CCC(=O)OCCC[N@+]1(C)CCc3cc(OC)c(OC)cc3[C@H]1Cc1cc(OC)c(OC)c(OC)c1)CC2
COCC1=C(C(=O)OC(C)OC(=O)OC(C)C)N2C(=O)C(NC(=O)/C(=N\OC)c3csc(N)n3)C2SC1 (stereo unspecified)
CC(=O)OC1CCC2(C)C(=CCC3C2CCC2(C)C(C(C)=O)CCC32)C1 (stereo unspecified)
CCC(C)C1OC2(C=CC1C)CC1CC(C/C=C(\C)C(OC3CC(OC)C(OC4CC(OC)C(NC(C)=O)C(C)O4)C(C)O3)C(C)/C=C/C=C3\COC4C(O)C(C)=CC(C(=O)O1)C34O)O2 (stereo unspecified) (tested in a mixture with another compound)
CCCCCCC(=O)O[C@@H]1CC[C@H]2[C@@H]3CCc4cc(O)ccc4[C@H]3CC[C@]12C
CC(=O)NC(CCC(N)=O)C(=O)O (stereo unspecified)
CC/C(O)=N/S(=O)(=O)c1ccc(-c2c(-c3ccccc3)noc2C)cc1
CN1C2CCC1CC(NC(=O)n1c(=O)[nH]c3ccccc31)C2 (stereo unspecified)
CC(=O)O[C@@H]1C(=O)O[C@H]2[C@@H]1OC(=O)[C@@H]2OC(C)=O
O=C(CO)C(O)C(O)C(O)CO (stereo unspecified)
Cc1c(C)c2c(c(C)c1OC(=O)CCC(=O)OCCO)CC[C@](C)(CCC[C@H](C)CCC[C@H](C)CCCC(C)C)O2
NCCCCC(NC(=O)C1CCCN1C(=O)C1CSSCC(N)C(=O)NC(Cc2ccc(O)cc2)C(=O)NC(Cc2ccccc2)C(=O)NC(CCC(N)=O)C(=O)NC(CC(N)=O)C(=O)N1)C(=O)NCC(N)=O (stereo unspecified)
CN(Cc1ccc(C(C)(C)C)cc1)c1cccc2ccccc12
CC(C)(S)C(=O)N[C@H](CS)C(=O)O
CCC(C)C1OC2(C=CC1C)CC1CC(C/C=C(/C)C(OC3CC(OC)C(OC4CC(OC)C(NC(C)=O)C(C)O4)C(C)O3)C(C)/C=C\C=C3\COC4C(O)C(C)=CC(C(=O)O1)C34O)O2 (stereo unspecified)
CC/C=C(/C(=O)N[C@@H]1C(=O)N2C(C(=O)OCOC(=O)C(C)(C)C)=C(COC(N)=O)CS[C@H]12)c1csc(N)n1
